About 230 (0.064%) of roughly 360,000 compounds were called active. The full list was thinned out, with actives kept by preference. A number with no mark means an inactive call. No stated cut-off is given here; in the data, active means activity above about 50% (passing the limit was not always enough); inconclusive means no clear call, values can overlap the other calls.
What follows are compounds tested on DNA topoisomerase I (Yersinia pestis CO92) (assay: Yersinia pestis topoisomerase I inhibitors, primary screen, biochemical, cleavage product accumulation, plate reader, single point (AID 504884)). Conditions: Y. pestis Topo-I cleavage product accumulation, at 10 µM, stronger effect = higher value.
With `CCOc1ccc(S(=O)(=O)N2CCCCC2)cc1NC(=O)CN1CCCC1c1cccs1` (configuration not stated) the activity was 9.92%. Compound `CC(C)(C)N(Cc1ccccc1)C(=O)COC(=O)CCc1c[nH]c2ccccc12` has an activity of 1.59%. Compound `CCCCNC(=O)c1ccccc1NC(=O)c1ccccc1N(C)S(C)(=O)=O` has an activity of 8.01%. `C[N+]1(CCNC(=O)/C=N/O)CCCCC1` gave an activity of 3.78%. Compound `O=C(C[n+]1cc(-c2ccc(Cl)c(Cl)c2)n2c1CCC2)c1cccs1` has an activity of 5.58%. `Cc1cccn2cc(-c3cccc(S(=O)(=O)N4CCCCC4)c3)nc12` was tested, and the activity was 23.2%. `COc1ccc(CN2CCC(n3nccc3NC(=O)CCCc3ccccc3)CC2)cc1C` showed an activity of 18.3%. In the case of `C[C@H]1CCC(=O)N([C@H](CSc2ccccc2)Cc2ccccc2)CC1`, the activity is reported as 59.9% (active). Work on `N#CC(C#N)=CN=c1ccn(Cc2ccc(Cl)cc2Cl)cc1` yielded an activity of 1.09%. Work on `Cc1nc(-c2ccc(F)cc2)c(CC(=O)N(C)CC(=O)Nc2c(C)cccc2C)s1` yielded an activity of 0.373%. With `COc1ccccc1-c1n[nH]c2c1[C@H](C)CC[C@H]2C(C)C` the activity was 29.7%. `O=c1c2ccccc2ncn1CCCCOc1ccccc1F` gave an activity of 5.21%. For `O=C(CSc1nc2cc3c(cc2c(=O)n1CCC1=CCCCC1)OCO3)NCc1ccco1`, the activity was -0.243%. In the case of `CCCCNC1(C#N)CCN(Cc2ccccc2)CC1`, the activity is reported as -6.77%. With `Cc1cc(Cl)c(S(=O)(=O)NCc2cccnc2)cc1OCC(N)=O` the activity was -1.35%. `Cc1ccc(S(=O)(=O)N2CCC(Oc3ccc(-n4cnnn4)cc3)CC2)cc1` showed an activity of 9.39%. `CN(C)C(=O)CCc1ccc2c3c([nH]c2c1)[C@]1(C)[C@@H](C(=O)N2CCOCC2)C[C@H](CC(=O)NCCc2ccccn2)C(=O)N1CC3` gave an activity of 4.43%. In the case of `CCN(CC)P(=O)(Oc1cccc(C)c1)N(CC)CC`, the activity is reported as 2.59%. Compound `COC(=O)Nc1ccc(S(=O)(=O)N2CCN(CCN3C(=O)C4C5C=CC(C5)C4C3=O)CC2)cc1` (configuration not stated) has an activity of 0.176%. Compound `O=C(NCc1ccc(F)cc1)c1cc(C2CCCCN2C(=O)c2cccs2)on1` (configuration not stated) has an activity of 28.6%. With `CC(=O)c1ccccc1OCc1ccc(C(=O)c2ccccc2)cc1` the activity was 55.1% (active). In the case of `COCC(C)n1c(C)cc(C(=O)COc2ccc(C)nc2[N+](=O)[O-])c1C` (configuration not stated), the activity is reported as 8.7%. With `NC(Cc1ccc(F)cc1)c1csc(Nc2nncc3ccccc23)n1` (configuration not stated) the activity was -11.6%. Work on `CCC1CCCCN1C(=O)CSc1nc2c(c(=O)n1C)SC(C)C2` (configuration not stated) yielded an activity of 16.8%. Compound `CS(=O)(=O)c1sc(C(=O)NC(=S)Nc2ccc(OC(F)(F)F)cc2)c2c1C=CCC2` has an activity of 6.39%. In the case of `Cc1c(CCO)c(=O)[nH]n1C(=O)c1c(F)cccc1F`, the activity is reported as 11.7%. In the case of `Cc1ccc(C)c(N(CC(=O)NCc2ccco2)C(=O)CCC(=O)Nc2ccccn2)c1`, the activity is reported as 18.9%. With `Cc1ccc2c(C)c(C(=O)N3CCC(N4CCC(C(=O)NC5CC5)CC4)CC3)oc2c1` the activity was -3.85%. In the case of `CCc1ccccc1NC(=O)CCOc1ccccc1`, the activity is reported as 2.54%. `COc1ccc(N(Cc2cc3ccc(C)cc3[nH]c2=O)S(=O)(=O)c2ccccc2)cc1` gave an activity of 29.4%. For `COc1cc(NC(=O)C2=C(C)OCCS2)c(Cl)cc1C(=O)NCCN1CCN(C)CC1`, the activity was -0.826%. `C=C1CCN([C@@H](Cc2ccccc2)C(=O)N2CCOCC2)S(=O)(=O)c2ccccc21` was tested, and the activity was 11.9%. `CCOc1ccc(NC(=O)CN(C)C(=O)Cn2c(=O)cnc3ccccc32)cc1OCC` gave an activity of 1.46%. With `C=C1c2cccc(OC)c2O[C@H](C(=O)OCC)[C@@H]1CCCCCC` the activity was 39%. In the case of `COC(=O)CN1C(=O)[C@H]2[C@@H](C3CC3)N3C(=O)CN(Cc4ccc(-c5ccccc5)cc4)C(=O)[C@@]3(Cc3ccccc3)[C@H]2C1=O`, the activity is reported as 35.2%. `CCc1cc(-c2n[nH]c(=S)n2CC(C)C)cs1` was tested, and the activity was 7.56%. In the case of `c1cc2c(cc1C1OCC3C(c4ccc5c(c4)OCO5)OCC13)OCO2` (configuration not stated), the activity is reported as 21.1%. Work on `CC(C(=O)NC1CCCCC1)N1C(=O)c2cccc3cccc1c23` (configuration not stated) yielded an activity of 10.7%. `Cc1cccc(OP(=O)(Nc2c(C)n(C)n(-c3ccccc3)c2=O)Oc2cccc(C)c2)c1` gave an activity of 25.5%. Compound `COc1cc(C(=O)OCc2cc(=O)n3ccsc3n2)ccc1OC(C)C` has an activity of 1.94%. Work on `CCN1CCN(c2cc3nc(C)n(Cc4ccccc4)c(=O)c3cc2NC(=O)c2ccccc2F)CC1` yielded an activity of 23.4%. Work on `CCOC(=O)c1cn(Cc2cccc(C)c2)nn1` yielded an activity of -1.57%. For `Cc1cc(SCC(=O)NCCN2C(=O)CSC2=O)nc2ccccc12`, the activity was 2.72%. `COC(=O)[C@H]1C[C@H](OC(=O)NCc2ccccc2)[C@@]2(O)CN(S(=O)(=O)c3ccc(C)cc3)CC2[C@H]1C(=O)OC` (some centres not stated) was tested, and the activity was 7.34%. `COc1ccccc1CNC(=O)CNC(=O)c1cn(-c2ccccc2OC)c(=O)c2ccccc12` was tested, and the activity was 2.16%. `CN1C(C)(C)CC(NC(=O)CCC(=O)NC2CC(C)(C)N(C)C(C)(C)C2)CC1(C)C` gave an activity of -3.64%. With `Cc1cc(C)c(C2C3=C(Nc4c2c(C)nn4-c2ccccn2)c2ccccc2C3=O)c(C)c1` (configuration not stated) the activity was 0.572%. In the case of `CC(C)CCNC(=O)C(C)N(C(=O)Cn1nnc(-c2ccc(F)cc2)n1)C1CCCC1` (configuration not stated), the activity is reported as 21.2%. `COc1c(C)c2c(c(O)c1C/C=C(\C)CCC(=O)O)C(=O)OC2` gave an activity of 5.68%. `Cc1c(NC(=O)C(C)OC(=O)c2c3c(nc4ccccc24)CCC(C)C3)c(=O)n(-c2ccccc2)n1C` (configuration not stated) showed an activity of 3.41%. With `CCCn1c(SCC(=O)c2ccc3c(c2)OCCO3)nnc1C(C)C` the activity was 9.18%. Compound `C[C@H](CO)N1C[C@H](C)[C@@H](CN(C)Cc2ccc(-c3ccccc3)cc2)Oc2ccc(NC(=O)Cn3cnnn3)cc2C1=O` has an activity of 22.5%. Work on `O=C(Cc1ccccc1F)NC1CCSc2ccccc21` (configuration not stated) yielded an activity of 5.76%. `CCN(C(=O)COc1ccc(C(=O)c2ccccc2)cc1)c1ccccc1` was tested, and the activity was 51.2% (active). In the case of `CCOC(=O)C(C)Oc1cccc2c(=O)n(CC(=O)N3CCc4ccccc43)ccc12` (configuration not stated), the activity is reported as -0.583%. Work on `COCCN(C(=O)CC1CCCCC1)c1c(N)n(CC(C)C)c(=O)[nH]c1=O` yielded an activity of -3.38%. With `COc1ccc(N=C2C=CC(=O)O2)cc1` the activity was 1.67%. `c1ccc2cc(CCCc3cc4ccccc4cn3)ncc2c1` was tested, and the activity was 54.9% (active). `COc1ccccc1N1CC(C(=O)Nc2nnc(SCC(=O)NC(C)C)s2)CC1=O` (configuration not stated) gave an activity of 6.4%. Work on `CCN(CC)S(=O)(=O)c1ccc(OC(C)C)c(N)c1` yielded an activity of 9.36%. `C=C(C)CNc1cc(S(=O)(=O)N2CCOCC2)ccc1Oc1ccccc1` gave an activity of 23%. Work on `O=C(CN1C(=O)COc2ccc(Cl)cc21)N1CCOCC1` yielded an activity of 2.5%. Compound `O=C(NC(c1ccc(Cl)cc1)P(=O)(Oc1ccccc1)Oc1ccccc1)OCc1ccccc1` (configuration not stated) has an activity of -6.44%. Work on `N#Cc1ccc(/C=C2\CCn3c2nc2cc(C(=O)O)ccc2c3=O)cc1` yielded an activity of 5.43%. With `CN(C(=O)COC(=O)CCCc1c[nH]c2ccccc12)c1c(N)n(Cc2ccccc2)c(=O)[nH]c1=O` the activity was 15%. `CCOC(=O)c1[nH]cnc1C(=O)NC1CCCCC1` showed an activity of -3.43%. `N/C(=N\OC(=O)CCn1cccc(C(F)(F)F)c1=O)c1ccc(OC(F)(F)F)cc1` was tested, and the activity was 0.341%. With `Cc1ccc(Cl)cc1NC(=O)C1CCN(S(C)(=O)=O)CC1` the activity was 6.58%. `CSc1ccc(S(=O)(=O)N2CCC(C(=O)NCCc3ccccc3)CC2)cc1` showed an activity of 3.52%. Work on `Nc1nc(SCC(=O)NN(c2ccccc2)c2ccccc2)n[nH]1` yielded an activity of -4.71%. With `CCOc1nnc(C)c2c(C)n(-c3cccc(Cl)c3)nc12` the activity was 0.181%. With `CCN(CC(=O)Nc1cc(Cl)ccc1C)C(=O)CN1C(=O)NC2(CCCC2)C1=O` the activity was -11.4%. `Cc1ccc(OCC(=O)Nc2ccccc2C(=O)NC2CC2)cc1` was tested, and the activity was -5.78%. In the case of `C=CCn1c(SCc2ccccc2)nc2c1c(=O)[nH]c(=O)n2C`, the activity is reported as 20.2%. Compound `Fc1ccc(Br)cc1/C=N/n1cnnc1` has an activity of 1.69%. With `CC1(c2ccc3ccccc3c2)NC(=O)NC1=O` (configuration not stated) the activity was 0.131%. Work on `O=S(=O)(Nc1ccc2[nH]ncc2c1)c1ccccc1Cl` yielded an activity of 5.56%. In the case of `CCOc1ccccc1OCC(=O)Nc1ccccc1C(=O)NC1CC1`, the activity is reported as -3.16%. Work on `CCOC(=O)C1CCN(S(=O)(=O)c2ccc3c(c2)N(C)C(=O)CC(=O)N3C)CC1` yielded an activity of -0.905%. `CCc1ccc(C(=O)OCC(=O)NCC(F)(F)F)cc1` showed an activity of 7.38%. For `CC1CC(C)(C)n2c(O)c(N=NC(N)=S)c3cccc1c32` (configuration not stated), the activity was -5.67%. `CC(=O)c1nn(-c2ccc(C)cc2)cc1C(=O)c1cccc(Br)c1` showed an activity of 8.28%. Work on `COc1ccc(CN2CCN(C(=O)c3cc(C4CC4)nn3-c3ccccc3)CC2)cc1F` yielded an activity of 29.4%. Work on `O=C(NCc1ccccc1)C(c1ccccc1)N(C(=O)c1csnn1)c1ccc(F)cc1` (configuration not stated) yielded an activity of 26.7%. `Cc1ccc(-n2ncc3c(Nc4cccc(C(=O)O)c4)ncnc32)cc1` gave an activity of -7.17%. `O=S(=O)(Nc1ccc(Cl)cn1)c1cnc(Cl)c(Br)c1` was tested, and the activity was 2.02%. Compound `COc1ccc(-n2c(Cc3cccn3C)nnc2SCC(=O)Nc2cc(C)cc(C)c2)cc1` has an activity of 18.8%. With `CC(=O)c1cccc(OCC(=O)OCC(=O)Nc2cc(S(=O)(=O)N3CCCCC3)ccc2C)c1` the activity was 29.7%. Work on `CCCCn1c(N)c(N(CCOC)C(=O)COc2c(C)cccc2C)c(=O)[nH]c1=O` yielded an activity of -2.82%. In the case of `CC1CCCCC1NC(=O)c1cn(C)c2ccc(S(=O)(=O)N3CCOCC3)cc2c1=O` (configuration not stated), the activity is reported as -3.45%. For `CN(C)C(=O)N=NC(=O)N(C)C`, the activity was -8.5%. Compound `Cc1nc2c(ncn2-c2ccccc2)c(=O)n1NC(=O)CN1CCCC1` has an activity of -2.1%.

Reference: PubChem BioAssay AID504884 (Broad Institute, 2011)
